According to PubChem BioAssay (EPA / NIEHS):
Calls of active or inactive are those of the source. How the source made its calls: active means hit-call score of the fitted dose curve at least 0.9, where 1 is the maximum; inactive means score below 0.9.

Assay: APR_HepG2_CellCycleArrest_1hr: Apredica 1-hour HepG2 Assay for Cell Cycle Arrest (AID 2282666)
Conditions: high-content imaging, actives raise or lower the signal
Description: APR_HepG2_1hr is a cell-based, multiplexed-readout assay that uses HepG2, a human liver cell line, with measurements taken at 1 hour after chemical dosing in a 384-well plate.APR_HepG2_CellCycleArrest_1hr is one of 10 assay component(s) measured or calculated from the APR_HepG2_1hr assay. It is designed to make measurements of cell phenotype, a form of morphology reporter, as detected with fluorescence intensity signals by HCS Fluorescent Imaging technology.Data from the assay component APR_HepG2_CellCycleArrest_1hr was analyzed into 1 assay endpoint. This assay endpoint, APR_HepG2_CellCycleArrest_1hr, was analyzed with bidirectional fitting relative to DMSO as the negative control and baseline of activity. Using a type of morphology reporter, measures of all nuclear dna for gain or loss-of-signal activity can be used to understand the signaling at the pathway-level as they relate to the gene . Furthermore, this assay endpoint can be referred to as a primary readout, because this assay has produced multiple assay endpoints where this one serves a signaling function. To generalize the intended target to other relatable targets, this assay endpoint is annotated to the cell cycle intended target family, where the subfamily is arrest.
Cells were treated with dimethyl sulfoxide (DMSO) as a solvent control at a final concentration of 0.5% v/v or with compounds in DMSO with a resulting final DMSO concentration of 0.5% v/v. Compound treatment was done at concentrations of 0.39, 0.78, 1.56, 3.12, 6.24, 12.5, 25, 50, 100, and 200 uM in duplicate on each plate. Cells were treated with compounds for 1, 24, or 72 hr. Carbonyl […] m-chloro-phenylhydrazone (CCCP) and taxol were used as positive controls for mitochondrial function and cytoskeletal stability, respectively; DMSO served as the negative control for this experiment. Cells were fixed by the direct addition of 50 uL formaldehyde in Hank's Balanced Salt Solution (HBSS) to a final concentration of 3.7%. After incubation in the fixation medium for 30 min at room temperature (293-298 K), cells were rinsed twice with HBSS and treated with cell permeabilization buffer (16 uL of 0.5% Triton X-100) for 10 min at room temperature (293-298 K) before labeling. For mitochondrial membrane potential and mitochondrial measurements, pre-fixed cells were incubated with 50 uL of MitoTracker Red CMXRos (Invitrogen) at a concentration of 250 nM for 30 min before fixation. In the remaining cases, post-fixed cells were labeled by incubation with a multiplexed mixture of primary antibodies in HBSS for 60 min at room temperature (293-298 K) to detect immunoreactivity of c-Jun (1:500), phospho-histone H3 (1:100), phospho-histone H2A.x (1:200), p53 (1:400), alpha-tubulin (1:200) and Hoechst 33342 (2 ug/mL). Cells were labeled for multiplexed imaging on two separate plates: a) Hoechst 33342, MitoTracker Red, phospho-histone H3, and alpha-tubulin, and b) Hoechst 33342, phospho-histone H2A.x, and c-Jun. A final rinse with HBSS (50 uL) was performed before analysis. The primary and secondary antibodies for the proteins were phospho-histone H3 (rabbit anti-phospho-histone H3 and FITC-donkey anti-rabbit IgG), phospho-histone H2A.x (mouse anti-phospho-histone H2A.x and FITC-donkey anti-mouse IgG), c-Jun (rabbit anti-phospho-c-Jun and Cy3-donkey anti-rabbit IgG), p53 (sheep anti-p53 and Cy5-donkey anti-sheep IgG), alpha-tubulin (mouse anti-alpha-tubulin and Cy5-donkey anti-mouse IgG). These antibodies are available as the CellCiphr HepG2 assay kit (Millipore).Digital images of each well were captured using a Cellomics ArrayScan VTI (Thermo Scientific Cellomics) (0.8 NA objective, 0.63x optical coupler, and XF-93 filter set) at 20x magnification. The images were acquired using the autofocus feature of the ArrayScan instrument, which entails the following steps. First, the camera focuses on channel 1 (Hoechst 33342), where nuclei are identified. Second, a Z offset of 1 um is used for capturing mitochondria (MitoTracker Red). […]

Compound	outcome
O=C(O)C1(C(=O)Nc2ccc(Cl)cc2Cl)CC1	inactive
COC(=O)c1c(Cl)nn(C)c1S(=O)(=O)NC(=O)Nc1nc(OC)cc(OC)n1	inactive
CC(C)(C)[C@@H](O)[C@@H](Cc1ccc(Cl)cc1)n1cncn1	inactive
CCCOC(=O)NCCCN(C)C	inactive
CC1(C)C(C=C(Cl)Cl)C1C(=O)OCc1cccc(Oc2ccccc2)c1 (stereo not given)	inactive
COC(=O)c1ccccc1C(=O)O	inactive
S=C([S-])NCCNC(=S)[S-].[Mn+2]	inactive
CCNc1nc(N)nc(Cl)n1	inactive
c1ccc2[nH]c(-c3cscn3)nc2c1	inactive
CCC(C)OC(=O)N1CCCCC1CCO (stereo not given)	inactive
COCCO	inactive
CN(C)C(=O)Nc1ccc(Cl)c(Cl)c1	inactive
O=C(Nc1ccc([N+](=O)[O-])cc1Cl)c1cc(Cl)ccc1O	inactive
CCOC(=O)[C@H](C)Oc1ccc(Oc2nc3ccc(Cl)cc3o2)cc1	inactive
CCCCOCCOCCOCc1cc2c(cc1CCC)OCO2	inactive
CCCN(CCC)c1c([N+](=O)[O-])cc(C(F)(F)F)c(N)c1[N+](=O)[O-]	inactive
Oc1ccc(C(c2ccc(O)cc2)C(Cl)(Cl)Cl)cc1	inactive
N#CSCSc1nc2ccccc2s1	inactive
CCOC(=O)COc1cc(-n2ncc(C(F)(F)F)c(C)c2=O)c(F)cc1Cl	inactive
OB(O)O	inactive

Compound	outcome
CCN(CC)C(=O)c1cccc(C)c1	inactive
Cc1nn(C)c(Oc2ccccc2)c1C=NOCc1ccc(C(=O)OC(C)(C)C)cc1	inactive
CCC(O)=C1C(=O)CC(C(=O)O)CC1=O (stereo not given)	inactive
COc1c(Cl)ccc(Cl)c1C(=O)O	inactive
CCCCOC(=O)C(C)Oc1ccc(Oc2ccc(C(F)(F)F)cn2)cc1 (stereo not given)	inactive
CCCCCOC(=O)COc1cc(N2C(=O)C3=C(CCCC3)C2=O)c(F)cc1Cl	inactive
CSC(=O)c1cccc2nnsc12	inactive
CCCCC(CC)COC(=O)c1ccccc1C(=O)O (stereo not given)	inactive
CCCN(CCC)C(=O)SCC	inactive
S=C(S)NCCNC(=S)S.[Mn+2].[S-]C([S-])=NCCN=C([S-])[S-].[Zn+2]	inactive
CCOC(=O)NCCOc1ccc(Oc2ccccc2)cc1	inactive
CCCCOC(=O)[C@@H](C)Oc1ccc(Oc2ccc(C(F)(F)F)cn2)cc1	inactive
CCCOC(=O)c1ccc(C(=O)OCCC)nc1	inactive
C#CCOC(=O)[C@@H](C)Oc1ccc(Oc2ncc(Cl)cc2F)cc1	inactive
CCN(Cc1c(F)cccc1Cl)c1c([N+](=O)[O-])cc(C(F)(F)F)cc1[N+](=O)[O-]	inactive
COC(=O)c1cccc(C)c1S(=O)(=O)NC(=O)Nc1nc(OCC(F)(F)F)nc(N(C)C)n1	inactive
CCOC(=O)C(C)Oc1ccc(Oc2cnc3cc(Cl)ccc3n2)cc1 (stereo not given)	inactive
COc1nc(C)nc(NC(=O)NS(=O)(=O)c2ccccc2OCCCl)n1	inactive
COC(=O)c1ccc(CNS(C)(=O)=O)cc1S(=O)(=O)NC(=O)Nc1nc(OC)cc(OC)n1	inactive
COC(=O)CSc1cc(N=c2sc(=O)n3n2CCCC3)c(F)cc1Cl	inactive
